According to PubChem BioAssay AID1159506 (National Center for Advancing Translational Sciences (NCATS), 2015):
Over roughly 59,000 sequences, the read-out has its median near -0.00055; the lowest 2% begin near -2. Many of the other results were omitted from the sample, so the lowest values are more common in it than they were.

Assay: Identification of proteins required for the processing of the EWS-FLI1 nascent transcript;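 also: robust z of luciferase light less the median z of siRNAs with the same seed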
Conditions: TC32 Ewing sarcoma NR0B1-luc vs CMV-luc (EWS-FLI1 target promoter against control promoter), 48 h; screened at 20 nM (by protocol)
Method: Ewing sarcoma (ES) cells depend on the EWS-FLI1 fusion transcription factor for cell survival. Using an assay of EWS-FLI1 activity and genome-wide siRNA screening we have identified proteins required for the processing of the EWS-FLI1 nascent transcript. Parallel genome-wide siRNA-mediated RNAi screens were conducted in Ewing sarcoma TC32 cell lines expressing a luciferase (luc) reporter protein driven by either the promoter of the EWS-FLI1 target gene NR0B1 (TC32-NR0B1-luc) or the CMV promoter (TC32-CMV-luc). Luciferase activity was assessed 48 hours post siRNA-transfection.
Twenty microl of serum-free media containing Lipofectamine RNAiMax (0.05 microl) was added to wells containing siRNA (0.8 pmol). Lipid and siRNA were allowed to complex for 45 min at ambient temperature before addition of 600 cells in RPMI-1640, 20% FBS to yield final transfection mixtures containing 20 nM siRNA in RPMI-1640, 10% FBS. Luciferase expression was measured using OneGlo (Promega, Madison, WI). The genome-wide screening campaign was conducted using Ambion's human genome library version 4.1 (Ambion, Austin TX). This library targets approximately 21000 human genes, three siRNAs per gene. Each siRNA is arrayed in an individual well of a 384-well plate. Parallel transfections were conducted in TC32-NR0B1-luc and TC32-CMV-luc cell lines and luciferase expression (OneGlo, Promega) was assayed 48 h later on a PerkinElmer Envision 2104 Multilabel plate reader (PerkinElmer, Waltham, MA). Qiagen's AllStars Negative control was incorporated on all screening plates for normalization (16 wells per plate). Qiagen, Germantown, MDsiGL4 was incorporated as a positive transfection control (16 wells per plate) on all plates. […] The raw luciferase data for the NR0B1- and CMV-luc screens were normalized and z-score-MAD transformed using standard methods (Chung et al., 2008). The miRNA-like seed sequence of every siRNA was determined and the median z-score for all siRNA sequences with the same seed sequence was calculated. This z-score was subtracted from the z-score associated with each siRNA with that seed sequence to generate a seed-adjusted z-score value (Z) that was used when the results for the three siRNAs corresponding to each gene were compared (Marine et al., 2012)

Sequence	seed-corrected z-score
UUAGAGUCCAGAUUCAGGA against ST3GAL3	0.675
UUCUUUUAUUGCCUCGGGU against KISS1	0.198
UUUCCGAAAAUUUAGUGGG against ATAD2	0.659
UGAGGACAAAGAAUCUUCC against MRPS18B	0.518
UUAUUGACACGAAUACAUC against BTG3	0.565
UUCCGUACAAAAUUGUGCA against ARAF	-0.24
AUAAGAUUGGAAUUCGACG against ARL6	0.549
UUUUGGGCCUCUGAACUCC against LCE1B	0.31
AACCGUUCCAUAUCAUCUC against BEX5	0.658
UCGGAUUGAUCUGUUAUGG against CFAP54	-1.05
UUAUAUUCAUCCUUGUGAC against CRKL	0.239
AAGCUUGUAAGUAUAGACG against SF3B3	-2.14
UGAUUAGUCACCAAAGUCC against ATF7IP	-1.24
UUACUUAGUCUUGUGGUGG against HIST1H2AJ	0.917
AUCUGAUCCAUAUUCUCCC against DIEXF	0.628
UCGUUGUUCAAACCAUUCC against ZEB2	-2.94
UCUUCGUUGACCACACCAC against KCNIP1	0.284
AAAGAUUGAGGUGGUAUGC against YTHDF3	-2.48

Sequence	seed-corrected z-score
UUCCAGUAUGCUGAUUUCC against SLC8B1	-2.95
UUGGGUAUUGUUCUUGACU against SNRPD2	-2.58
AAAGCUAUUAUCAUGUAGG against SLC35B3	0.789
UUAAUGAACACAAGCAUGU against RPL23AP14	0.756
AGCUUUAUUCAGUCAGUGC against GPBAR1	-0.579
UUCUGGAUUAUAGUCAUCC against CWC22	0.478
UCUGGUUCCUCUUUAAGUG against RPL27A	-3.53
AACCGAUUCAUGACCACCG against AQP5	0.51
UGAGGUCCCAGAUUCUCAG against FBXW4	0.248
UACUUGUUGAGUGUCUCAG against CXCR1	-1.52
UUCGCUGAAAAGAAACUGG against PHRF1	-0.139
UUUUCAAACAGGUAACAGC against ATM	0.359
UAAUGCGAUACAACUCGAC against COX4I1	1.65
AUAGGUGUCCUUCAGGUCC against MYL5	-0.00285
UGCUGUUCUGUGCUGUUCC against ARID5A	-2.31
UGUCAUGCAAUAAGAAUCU against NLGN4Y	0.297
AUUGAUGUAUGACUCUUCC against DDX55	-0.91
UUCUGAUCAAGGCUAGACC against SHROOM3	-0.584
